A selection: hits, their analogues and other compounds. The true share with any hit is near 19%.
DT40 TDP1 no CPT: qHTS for Inhibitors of human tyrosyl-DNA phosphodiesterase 1 (TDP1): qHTS in cells in absence of CPT | DT40 Tdp1-/- hTDP1 cells, no CPT, ATP luminescence, 48 h | 15% of 420,000 active | Potency, µM (doses to about 46.2 µM), hits mostly inhibitors; also: nearly all actives have a fitted effect of over 55% in size
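Growth kinetics read by CellTiter-Glo luminescence after ≥48 hr at 37 °C. Cells: DT40 Tdp1-/- stably carrying human TDP1, 400 per well, compound exposure in the absence of CPT (DMSO vehicle).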
HT1080 IDH1KD tx: HT-1080 IDH1 knockdown cell toxicity (counter line); HT-1080 IDH1 knockdown viability, ATP luminescence, 48 h; Potency, µM (doses to about 46.1 µM), most hits filed as cytotoxic; 2% of 360,000 active; AID 686971
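HT-1080-IDH1KD cells (IDH1 knocked down), 750/well in RPMI with 5% FBS, treated with compound 48 h at 37 degrees C. Viability by CellTiter-Glo luminescence, normalised to DMSO and no-cell wells; concentration-response curves classed.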
HT1080NT lethal: kills 2HG-producing HT-1080-NT fibrosarcoma cells | HT-1080-NT fibrosarcoma viability, CellTiter-Glo ATP luminescence, 48 h | Potency, µM (doses to about 46.1 µM), usual class: cytotoxic | 1.6% of 360,000 active;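 also: NT is the 2HG producing partner of a matched IDH1 knockdown line; nearly all actives have a fitted effect of over 55% in size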
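Viability by CellTiter-Glo luminescence after 48 h compound exposure at 37C of HT-1080-NT cells (750/well, RPMI, 5% FBS). % activity scaled between DMSO wells and medium-only wells, then curve-fitted and categorized by curve class.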
TDP1 cell CPT: DT40-hTDP1 cell growth loss with CPT; chicken DT40 Tdp1-/-;hTDP1 cells + 20 nM CPT, ATP luminescence, 48 h; Potency, µM (top dose mostly 46.2 µM), most hits filed as inhibitors; 12% of 420,000 active; AID 686979; also: nearly all actives have a fitted effect of over 55% in size
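Chicken DT40 Tdp1-/- cells stably complemented with human TDP1 were seeded at 400 cells/well in medium containing 20 nM camptothecin, exposed to pin-transferred compounds, and grown at 37 °C for at least 48 hr. Viability was read as ATP luminescence.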
IL-1B inflam inh: inhibitors of inflammasome signaling (IL-1 beta secretion). activity change, % at 57.5 µM. THP-1 LPS/ATP IL-1B secretion, AlphaLISA, 16 h; active compounds read low. 4.7% of 360,000 active; in the data active = activity change below about -50%; inconclusive = mostly about -30% to -49%
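Secreted IL-1B measured by AlphaLISA bead assay after 16 h compound exposure of THP-1 cells; compounds (final up to 57.5 uM) added 1 h before LPS (250 ng/mL) and ATP (1.25 mM) stimulation; lower signal means less secretion.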
Hits are given with their value; . = inactive; ? = inconclusive; / = not tested or not shown; ! = a repeat was not active; [ ] = dose if it differs, or a comment. Unless noted, calls follow the shape of the dose curve; as a rule, active = well fitted curve in the direction sought with a large enough effect; inconclusive = small, poorly fitted or top-dose-only effect, or another doubt; inactive = no such curve, though single readings can be large; an effect the other way counts as inactive or inconclusive.

SMILES	DT40 TDP1 no CPT	HT1080 IDH1KD tx	HT1080NT lethal	TDP1 cell CPT	IL-1B inflam inh
COc1ccc(C2=NS(=O)(=O)N(C)C(C(=O)NCc3ccccc3)=C2)cc1OC	?	.	.	?	.
COc1ccc(C(CNC(=O)c2oc3cc(C)c(Cl)cc3c2C)N2CCCCC2)cc1 (stereo unspecified)	?	.	.	13µM	.
COc1ccc(C(=O)NNC(=S)NC(=O)c2cccs2)cc1	?	?	?	15µM	.
Cc1cccc(NC(=O)c2ccc([N+](=O)[O-])s2)n1	5.8µM	?	?	8.2µM	.
O=C(Nc1cc(-c2nc3cc(Cl)ccc3o2)ccc1Cl)c1cc2ccccc2o1	.	/	/	.	/
O=C(c1cccc(S(=O)(=O)N2CCN(c3ccc(F)cc3)CC2)c1)N1CCCC1	?	.	.	?	.
O=C(CCc1ccccc1)Nc1ccc(S(=O)(=O)Nc2nccs2)cc1	.	.	.	.	.
CCNC(=O)C1CCN(S(=O)(=O)c2ccc(F)cc2)CC1	18µM	.	.	?	.
CCCNC(=O)c1onc(CS(=O)(=O)c2cc(C)cc(C)c2)c1C(=O)NCCC	.	.	.	?	.
CCOC(=O)CNC(=O)c1cc2c(=O)n(CC)c3ccccc3c2s1	.	/	/	.	/
CCCCCOc1ccc(C(=O)CCC(=O)NNC(=O)c2ccncc2)cc1	.	.	.	.	.
CCCC1CCC(c2ccc(C(N)=O)cc2)CC1 (stereo unspecified)	.	.	.	.	.
CCNC(=O)C1(C)CCN(Cc2ccc(OC(F)(F)F)cc2)C1 (stereo unspecified)	.	.	.	.	.
CCCN1CCN(C(=O)CCn2c(=O)c3cccn3c3cccnc32)CC1	.	.	.	.	.
c1coc(-c2cc3nc(NC4CCCCC4)ccn3n2)c1	20.6µM	.	.	?	.
O=C1N(c2ccccc2C(F)(F)F)OC1(Cc1ccccc1)c1ccccc1 (stereo unspecified)	?	.	.	.	-80
COc1ccc(-n2c(SCC(=O)NC3CCCCC3)nc3c([nH]c4ccccc43)c2=O)cc1	21µM	/	/	?	/
CN(C)c1ccc(C(=O)NNC(=O)C23CC4CC(CC(C4)C2)C3)cc1	?	.	.	.	.
CCc1ccc(N=c2c([N+](=O)[O-])nn(-c3ccccc3)n2O)cc1	?	?	.[9.24 µM]	?	.
COC(=O)c1ccc(NS(=O)(=O)c2ccc3[nH]c4c(c3c2)CCCC4)cc1	6.5µM	/	/	?	/
O=C(CS(=O)Cc1ccco1)NC/C=C\COc1cc(CN2CCCCC2)ccn1 (stereo unspecified)	.	/	/	.	/
Cc1cccc(NC(=O)N2CCC(NC(=O)C3CCCCC3)CC2)c1	.	.	.	.	.
O=C(c1ccc([N+](=O)[O-])s1)N1CCN(c2ccccn2)CC1	15µM	?	.	23µM	.
CC1(C)CCCN(Cc2c(O)ccc3c(=O)c(-c4nc5ccccc5s4)c(N)oc23)C1	13µM	.	?	18.4µM	.
COC(=O)[C@@]12CCCN1[C@H](c1ccc(-c3ccc(OC)cc3)c(OC)c1)[C@@H]1C(=O)N(C)C(=O)[C@@H]12	4.1µM	.	.	4.1µM	.
SMILES	DT40 TDP1 no CPT	HT1080 IDH1KD tx	HT1080NT lethal	TDP1 cell CPT	IL-1B inflam inh
CN(CC(=O)Nc1ccc(Cl)c(C(F)(F)F)c1)C(=O)/C=C/c1ccco1	18.4µM	.	.	18.4µM	.
CN(Cc1nccs1)C(=O)c1ccc2nc(Cc3ccccc3F)oc2c1	?	.	.	?	.
Cc1ccc(C)n1-c1nnc(N2CCCC(C(=O)NCc3cccc(Cl)c3)C2)s1 (stereo unspecified)	12µM	/	/	21µM	/
COc1ccccc1/C=C/CN1CC(C)OC(C)C1 (stereo unspecified)	.	.	.	.	.
C=CCc1ccccc1OCC(O)CN1CCN(Cc2ccc3c(c2)OCO3)CC1 (stereo unspecified)	?	.	.	16µM!	.
COc1ccc(S(=O)(=O)N2CCSC2c2ccc(OC)c(OC)c2)cc1 (stereo unspecified)	16.4µM	.	.	?	.
CC(C)[C@H](NC(=O)[C@@H]1Cc2c([nH]c3ccccc23)C2c3ccccc3C(=O)N21)C(=O)NCC1CCCO1 (stereo partly specified)	?	.	.	?	.
O=C(COC(=O)c1cc(S(=O)(=O)N2CCCCC2)ccc1N1CCOCC1)c1ccc(Cl)cc1	?	.	.	?	.
CCN(CC(=O)Nc1cc(Cl)ccc1C)C(=O)CCS(=O)(=O)c1ccc(Cl)cc1	?	.	.	18µM	.
Cc1ccc2cc(CN(Cc3ccccc3)Cc3nnnn3C3CCCC3)c(=O)[nH]c2c1	12.6µM	?	?	18.4µM	-63.4
Cc1ccc(N2CCN(C(=O)c3cnn(-c4ccc(F)cc4F)c3C3CCN(C(=O)OC(C)(C)C)CC3)CC2)c(C)c1	23µM	/	/	16µM	/
COc1ccc(NC(=O)COC(=O)c2ccc(-n3cnnn3)cc2)c([N+](=O)[O-])c1	.	.	.	.	.
Cc1noc(C)c1COc1ccccc1C(=O)N(C)Cc1ccc(C(C)(C)C)cc1	6.51µM	?	.	7.31µM	.
CCn1ccnc1CN1CCCC(C(=O)c2ccc3cc(OC)ccc3c2)C1 (stereo unspecified)	4.6µM	?	?	2.9µM	-96
O=C(c1ccccc1)c1nn(-c2ccc(Cl)cc2)cc1C(=O)c1cc2ccccc2oc1=O	.	.	.	.	.
Cc1nc(-c2coc3cc(O)c(C)cc3c2=O)cs1	?	23µM	18µM	.	.
O=c1c2c([N+](=O)[O-])cc([N+](=O)[O-])cc2nc2ccccn12	?	.	.	?	.
CC(=O)N/C(=C\c1ccccc1)C(=O)NCC(=O)O	.	.	.	.	.
COc1ccc2sc(N(CCCN(C)C)C(=O)c3ccc(S(=O)(=O)N4CCCc5ccccc54)cc3)nc2c1	16.4µM	.	.	?	-83.5
O=C(N/N=C\c1ccc(-c2cccc(Cl)c2)o1)C(=O)NC1CCCC1	?	.	?	.	.
COc1ccccc1CNC(=O)CN(C)c1nn2c(=O)cc(C)nc2s1	.	/	/	?	/
CCCCN(CC)CCCNC(=O)Cn1ncc2c3ccccc3n(Cc3ccccc3F)c2c1=O	11.6µM	/	/	13µM	/

Screens: PubChem, National Center for Advancing Translational Sciences (NCATS)
